Screening results deposited in PubChem by several laboratories.
GIRK2 act = Activators of human GIRK2-containing channels. P48051. HEK293 GIRK2/NPY4 cells, thallium flux fluorescence. activation (% efficacy), % for hits at 37.5 µM. 34,000 tested, under 10 active. AID 1259324;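 active = primary screen hit, no activity in plain HEK293 cells, and in GIRK2-only cells above 5% efficacy rising with concentration; inactive = the rest, including fluorescent compounds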;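 also: efficacy is normalized control-subtracted fluorescence 15 s after thallium addition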
Target sequence (P48051 whole entry, looked up): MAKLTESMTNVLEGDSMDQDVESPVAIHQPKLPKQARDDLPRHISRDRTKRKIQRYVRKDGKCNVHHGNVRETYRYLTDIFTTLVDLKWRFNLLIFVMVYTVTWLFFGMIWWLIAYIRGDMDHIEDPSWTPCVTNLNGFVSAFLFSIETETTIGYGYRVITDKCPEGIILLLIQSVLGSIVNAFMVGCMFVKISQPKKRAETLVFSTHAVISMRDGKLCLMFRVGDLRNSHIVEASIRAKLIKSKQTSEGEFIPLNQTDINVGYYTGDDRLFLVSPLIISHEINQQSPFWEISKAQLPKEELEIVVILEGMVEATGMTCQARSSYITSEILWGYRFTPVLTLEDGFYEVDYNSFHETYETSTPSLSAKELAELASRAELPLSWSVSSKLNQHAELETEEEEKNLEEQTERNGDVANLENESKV
GluA2 TARP mod = modulates AMPAR-stargazin complexes | O88602+P19491 | HEK293 GluA2+stargazin, membrane potential dye (FDSS), glutamate EC50; hits were called plate by plate, in both directions | calls only at 30 µM | 40,000 tested, 3.5% active;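 active = any of four per-well response measures lying three or more SD from its plate-wide compound average, in either direction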
Numbers without * were called inactive; i = inactive; / = no result given; + = active, no number. Shown is part of a subset that was picked to be rich in hits.

SMILES | GIRK2 act | GluA2 TARP mod
O=C(CC(Sc1n[nH]c(-c2ccccc2)n1)c1ccccc1)NCCc1ccccc1 (stereo not given) | / | i
COc1ccc2sc(N(Cc3ccncc3)C(=O)c3ccccc3S(C)(=O)=O)nc2c1 | i | i
CSc1ccccc1NC(=O)C(=O)NCC1CCN(C)CC1 | i | i
CCN(CC)c1ccc(NC(=O)c2csc3c2CCCC3)cc1 | / | i
Cc1cc(-c2nnc(NC(=O)c3cc(Cl)sc3Cl)o2)nn1C | i | i
CCCCN(Cc1ccccc1)C(=O)C(=O)c1c[nH]c2ccccc12 | / | i
O=C(CCCS(=O)(=O)c1ccccc1)Nc1nc(-c2cc([N+](=O)[O-])cs2)cs1 | i | +
COc1ccc(C(CNC(=O)c2ccccc2Br)N2CCOCC2)cc1 (stereo not given) | i | +
O=C(Cc1csc(SCC(=O)c2ccc3c(c2)OCO3)n1)NCCC1=CCCCC1 | i | /
COc1ccccc1Nc1nc(N2CCOCC2)c2ccccc2n1 | / | +
O=C(C1CC1)N1CCN(c2ccc(-c3ccc(Cl)cc3)nn2)CC1 | i | i
O=C(Cc1cc(-c2ccc3c(c2)OCCO3)on1)NCc1ccccc1 | i | +
O=C(Cn1c(CO)nc2ccccc21)N1CCCCC1 | i | i
COc1ccc(CCS(=O)(=O)Nc2ccc3c(c2)N(C(=O)C(C)(C)C)CC3)cc1 | i | +
CCCNC(=O)Cn1nc2c(c1NC(=O)CCc1ccc(OC)cc1)CSC2 | i | +
O=C(NCc1ccccc1Cl)c1ccc(S(=O)(=O)NCc2ccc3c(c2)OCO3)o1 | i | i
CS(=O)(=O)N1CCCC1C(=O)Nc1sc(-c2ccccc2)cc1C(N)=O (stereo not given) | i | /
CN(C)C(CNC(=O)NCc1cccc2ccccc12)c1ccco1 (stereo not given) | i | i
CCS(=O)(=O)Nc1ccc(CC(=O)N2CCOCC2)cc1 | i | i
CC(=O)N1CCN(c2ccnc3c2c(=O)n(Cc2cc(C)ccc2C)c(=O)n3C)CC1 | / | i
Cc1ccc(S(=O)(=O)Nc2nc(CCC(=O)NCc3ccc(F)cc3)cs2)cc1 | i | i
COc1ccccc1-c1nnc(NC(=O)Cc2ccc(SC)cc2)o1 | / | i
CCc1nnc(-c2ccc(NC(=O)c3ccc(S(=O)(=O)N(CC)CC)cc3)cc2)o1 | i | i
Cc1ccc2nc(NC(=O)CCCn3nc(-c4ccc(F)cc4)ccc3=O)sc2c1 | i | i
CCOc1ccc(-n2nnnc2CN2CCN(C(=O)c3c(C)noc3C)CC2)cc1 | i | i
SMILES | GIRK2 act | GluA2 TARP mod
COC(=O)c1sccc1NC(=O)CN1CCCN(Cc2ccccc2)S1(=O)=O | / | i
Fc1cccc(Nc2nc(N3CCCCC3)c3[nH]cnc3n2)c1 | i | i
COc1ccc(-c2cc3c(=O)[nH]nc(SCc4nc(-c5ccc(F)cc5)no4)n3n2)cc1OC | i | /
COc1ccc(CCC(=O)NCCN2CCN(c3ccccc3F)CC2)cc1 | i | i
C=CCc1ccccc1OCC(O)CN1CCN(Cc2ccccc2)CC1 (stereo not given) | / | i
Cc1ccc(CSc2nc(CC(=O)NCCC3=CCCCC3)cs2)cc1 | i | +
O=C(CCCS(=O)(=O)c1ccc(Cl)cc1)Nc1nc(-c2cc([N+](=O)[O-])cs2)cs1 | / | i
Cc1cc(NC(=O)CCc2ccccc2)ccc1N1CCCCC1=O | i | i
O=C(Nc1c2c(nn1-c1ccc(Cl)cc1)CSC2)C(=O)N1CCCC1 | i | i
COc1ccc(OC)c2sc(N(CCN3CCOCC3)C(=O)c3ccn(C)n3)nc12 | i | i
O=S(=O)(NCC(O)(c1ccco1)C1CC1)c1cc(F)ccc1F (stereo not given) | i | i
CC(C)NC(=O)c1ccc2c(=O)n(Cc3ccccc3)c3nnc(SCC(N)=O)n3c2c1 | i | +
Cc1cc([N+](=O)[O-])ccc1NC(=O)c1ccc(=O)n(Cc2cccc([N+](=O)[O-])c2)c1 | i | +
O=C(Nc1cc(-c2ccccc2)nn1CCO)c1cccc(Cl)c1 | i | +
CC1CN(CC(=O)Nc2sc3c(c2C#N)CCCC3)CC(C)O1 (stereo not given) | i | i
COc1ccc(OC)c(NC(=O)Cn2nc(SC)c(-c3nc(-c4ccccc4)no3)c2N)c1 | i | i
O=C(NCc1ccccc1)C(=O)c1cn(CC(=O)N2CCOCC2)c2ccccc12 | / | i
NC(=O)C1CCN(C(=O)Cc2cc(-c3ccc(F)cc3)on2)CC1 | i | i
COc1cccc(-c2cc(CC(=O)N3CCc4ccccc43)no2)c1 | i | i
CN(C)S(=O)(=O)c1ccc2c3c(cccc13)C(=O)N2C(=O)c1ccco1 | i | /
COc1ccc(CCC(=O)NCCn2ncc3c(N4CCOCC4)ncnc32)cc1 | i | i
Brc1cccc(-c2nnc3sc(-c4cccnc4)nn23)c1 | i | +
O=C(Nc1nnc(-c2ccc(Br)s2)o1)c1cc(Cl)ccc1Cl | i | +
Cc1ccccc1-c1ccc(SCC(=O)NCc2ccc3c(c2)OCO3)nn1 | i | +
C=CCN1CC(c2nc3ccccc3n2Cc2cc(C)ccc2C)CC1=O (stereo not given) | / | +
SMILES | GIRK2 act | GluA2 TARP mod
NC(=O)c1ccc(NC(=O)c2ccc(=O)n(Cc3ccccc3Cl)c2)cc1 | i | i
COc1cccc(CNC(=O)CS(=O)(=O)c2ccc(Cl)s2)c1 | i | i
COc1cccc2sc(N(CCN(C)C)C(=O)c3cc(C)n(C)n3)nc12 | i | +
CCCCc1ccc(NC(=O)CSc2ccc(-c3ccncc3)nn2)cc1 | i | i
O=C(CN1CC(c2nc(-c3ccco3)no2)C1)N1CCOCC1 | i | /
CN(C)C(CNC(=O)C1CCN(S(C)(=O)=O)CC1)c1cccs1 (stereo not given) | i | i
COc1cc(/C=C/c2ccc3cccc(O)c3n2)cc(Br)c1O | / | +
CN(C1CCCC1)S(=O)(=O)c1ccc(C(=O)Nc2nc3cc4c(cc3s2)OCO4)cc1 | / | i
CC1(C)N=C(SCC(=O)Nc2ccc(F)cc2F)C(c2ccc(Cl)cc2)=N1 | i | +
O=C(NCC1CCN(C(=O)c2cc3ccccc3o2)CC1)c1ccc(Cl)s1 | i | +
Cc1cccc(-n2ncc3c(=O)n(CC(=O)N4CCC(C)CC4)cnc32)c1C | / | i
O=C(CCSc1ccc(Cl)cc1)Nc1nnc(-c2ccccn2)o1 | i | i
Cc1cc(-c2nnc(NC(=O)c3ccc(Cl)cc3)o2)nn1C | i | +
O=C(c1cc2ccccc2oc1=O)N1CCC(Cn2cnc3ccccc32)CC1 | i | i
CC(C(=O)Nc1cccc(Br)c1)N1C(=O)c2ccccc2S1(=O)=O (stereo not given) | i | +
O=C(NNC(=O)c1cc2ccccc2oc1=O)c1ccc(=O)n(Cc2ccccc2)c1 | i | +
COc1cc(/C=C/C(=O)NCCc2ccsc2)cc(OC)c1OC | i | i
COc1cc(/C=C2\SC(=S)N(c3ccccc3C)C2=O)cc(OC)c1OC | / | i
CCN(C1CCCCC1)S(=O)(=O)c1cc(C(C)C)c(C)cc1OC | / | +
